Measured values from PubChem BioAssay AID651814 (National Center for Advancing Translational Sciences (NCATS), 2012).
Hit rate of the full screen: of about 2,100 compounds, about 590 (28%) were called active. Inconclusive results (about 42%) are left out. The call rests on the fitted dose curve; in most records, active means well fitted inhibition curve with a large enough effect; inconclusive means small, poorly fitted or top-dose-only effect; inactive means flat fitted curve, though single readings scatter. This is one part of the list.

What follows are compounds tested against DNA dC->dU-editing enzyme APOBEC-3F (Homo sapiens) (UniProt Q8IUX4) (assay: qHTS for inhibitors of Vif-A3F interactions: Cherry picks). Conditions: HeLa A3F-eYFP + Vif (tagged APOBEC3F with the HIV-1 protein that degrades it), eYFP fluorescence, 24 h.
Procedure, shortened: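 Read-out: yellow fluorescence (ex 488 nm, em 500-530 nm) by laser-scanning cytometer after 24 h compound exposure, several concentrations, at 37 deg C. Cells: HeLa line stably co-expressing Vif and C-terminally eYFP-tagged A3F; MG132 served as positive control.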
Further: nearly all actives have a fitted effect of over 70% in size.
Potency means the concentration at half of the fitted maximal effect.
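Wherever max response is given: % of control where 0% means no effect; active compounds raise eYFP fluorescence by blocking Vif-driven A3F loss.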

Chain of DNA dC->dU-editing enzyme APOBEC-3F (Homo sapiens) (Q8IUX4 whole entry, looked up): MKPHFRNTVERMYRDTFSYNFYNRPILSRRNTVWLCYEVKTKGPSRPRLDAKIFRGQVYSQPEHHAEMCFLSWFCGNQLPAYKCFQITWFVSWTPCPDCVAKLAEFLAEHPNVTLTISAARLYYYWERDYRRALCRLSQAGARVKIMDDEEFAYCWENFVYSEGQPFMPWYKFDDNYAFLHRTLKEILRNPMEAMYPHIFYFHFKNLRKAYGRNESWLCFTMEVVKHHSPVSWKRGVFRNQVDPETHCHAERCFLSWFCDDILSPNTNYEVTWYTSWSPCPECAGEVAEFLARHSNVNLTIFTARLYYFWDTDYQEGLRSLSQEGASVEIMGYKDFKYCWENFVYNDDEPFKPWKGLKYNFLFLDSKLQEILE

**Q.** `O=[N+]([O-])c1ccccc1S(=O)(=O)Nc1ccc(-c2ccc(N3CCOCC3)nn2)cc1` was tested. Which max response did it give?
**A.** -8.95% (inactive)

**Q.** Which Potency does the source give for `COc1cc(N2CCCC2)c(OC)cc1/C=C(/C#N)c1ccc(Br)cc1` here?
**A.** 7.31 µM (active)

**Q.** For `CN(C)c1ccc(/C=C2\Cc3ccccc3C2=O)cc1`, which Potency is on record?
**A.** 5.17 µM (active)

**Q.** How did the max response turn out when `CCOc1ccccc1N1CC(c2nc3ccccc3n2Cc2c(C)cc(C)cc2C)CC1=O` (stereo not given) was run?
**A.** -7.39% (inactive)

**Q.** `COc1ccccc1-c1cc(NC=O)c2ncc(-c3ccc(S(C)(=O)=O)cc3)n2c1` was tested. Which Potency did it give?
**A.** 7.04 µM (active)

**Q.** `COc1ccc(-n2c(O)c(/C=N/NS(=O)(=O)c3ccc(C)c([N+](=O)[O-])c3)c3ccccc3c2=O)cc1OC` was tested. Which Potency did it give?
**A.** 14.6 µM (active)

**Q.** With `NNC(=S)Nc1c(F)cc(F)cc1Br` as the compound, how does the max response read?
**A.** 1.43% (inactive)

**Q.** With `Oc1ccc(C2=NNC(=NCc3ccc4c(c3)OCO4)SC2)c(O)c1` as the compound, how does the max response read?
**A.** -25% (inactive)

**Q.** Which max response does the source give for `O=C(N/N=C/c1c(O)n(-c2ccc(Cl)cn2)c(=O)c2ccccc12)c1ccncc1` here?
**A.** -9.07% (inactive)

**Q.** Which max response does the source give for `Cc1nn(-c2ccc(F)cc2)c(Cl)c1/C=C1\C(=O)Nc2ccccc21` here?
**A.** -19.4% (inactive)

**Q.** With `CCc1sc(-c2cc3ccc(O)cc3oc2=O)nc1-c1ccc(C)cc1` as the compound, how does the Potency read?
**A.** 4.11 µM (active)

**Q.** With `CCCCn1c(N)c(N(Cc2ccccc2OC)C(=O)c2ccc([N+](=O)[O-])s2)c(=O)[nH]c1=O` as the compound, how does the max response read?
**A.** -9.57% (inactive)

**Q.** Which max response does the source give for `S=C(Nc1ccccc1)N1CCn2c1nc1ccccc12` here?
**A.** -7.52% (inactive)

**Q.** `CC(C)n1c(O)c(N=Nc2ccc(Cl)nn2)c2ccccc21` was tested. Which Potency did it give?
**A.** 20.6 µM (active)

**Q.** With `CC1(C)Cc2ccccc2C2CC(O)C(=O)N21` (stereo not given) as the compound, how does the max response read?
**A.** -21.2% (inactive)

**Q.** Which max response does the source give for `COC(=O)c1cc(Nc2nc3ccccc3nc2NS(=O)(=O)c2ccc(C)cc2)ccc1Cl` here?
**A.** -5.41% (inactive)

**Q.** For `S=c1[nH]nc(-c2cccnc2)n1/N=C/C(Cl)=C\c1ccccc1`, which max response is on record?
**A.** -29.6% (inactive)

**Q.** With `Cc1cc(N2CCCC2)ccc1/C=C1\NC(=S)N(C)C1=O` as the compound, how does the Potency read?
**A.** 1.84 µM (active)

**Q.** Which Potency does the source give for `CC(C)CC[n+]1ccccc1/C=C/c1ccc(N(C)C)cc1` here?
**A.** 20.6 µM (active)

**Q.** Which max response does the source give for `O=S(=O)(N=C1C=CC(=NS(=O)(=O)c2ccccc2)c2ccccc21)c1ccccc1` here?
**A.** -24.1% (inactive)

**Q.** Which Potency does the source give for `Cc1cccc2cc3c(N)c(C(=O)N4CCc5ccccc54)sc3nc12` here?
**A.** 6.51 µM (active)

**Q.** `COc1ccccc1/C=N/NC(=S)Nc1cccnc1` was tested. Which max response did it give?
**A.** -4.95% (inactive)

**Q.** `CC(C)(C)NCC(=Cc1ccccc1)C(=O)c1ccccc1` was tested. Which max response did it give?
**A.** 10% (inactive)

**Q.** With `COc1ccc2c(c1)c(/C=C/c1cc[n+](C)cc1)cn2C` as the compound, how does the Potency read?
**A.** 2.23 µM (active)

**Q.** `CCNC(=S)N/N=C(\C)c1ccc(N2CCOCC2)cc1` was tested. Which max response did it give?
**A.** -0.726% (inactive)

**Q.** How did the Potency turn out when `CN(C)c1ccc(/C=C/c2ccnc3ccc(N)cc23)cc1` was run?
**A.** 20.6 µM (active)

**Q.** `COc1ccc(NC(=O)CN2C(=O)C3(SCC(=O)N3c3ccccc3)c3ccccc32)cc1Cl` (stereo not given) was tested. Which max response did it give?
**A.** -11.4% (inactive)

**Q.** How did the max response turn out when `COCCNC(=S)N/N=C(\C)c1ccccc1O` was run?
**A.** 0.575% (inactive)

**Q.** With `Cc1ccc(S(=O)(=O)C(C#N)c2nc3ccccc3nc2N2CCCC2)cc1` (stereo not given) as the compound, how does the max response read?
**A.** -28.7% (inactive)

**Q.** With `O=C(Nc1ncc(Cc2ccc(SC(F)F)cc2)s1)c1ccccc1` as the compound, how does the max response read?
**A.** -6.02% (inactive)

**Q.** With `CCN(CC)CCCNc1ccc2ncn3c4ccc(O)cc4c(=O)c1c23` as the compound, how does the Potency read?
**A.** 8.2 µM (active)

**Q.** Which Potency does the source give for `CN1/C(=C\C=C(/C#N)C(=O)Nc2ccc(Cl)cc2)C(C)(C)c2ccccc21` here?
**A.** 3.14 µM (active)

**Q.** How did the max response turn out when `N#CCSc1ccccc1NC(=O)CN1C(=O)NC(CCc2ccccc2)C1=O` (stereo not given) was run?
**A.** -19.2% (inactive)

**Q.** With `NNC(=O)c1cc2sccc2s1` as the compound, how does the max response read?
**A.** -9.98% (inactive)

**Q.** For `COc1ccc2c(n1)Sc1nc3ccccc3nc1N2`, which Potency is on record?
**A.** 4.11 µM (active)

**Q.** With `CN(C)C(=O)c1cccc(-c2cnc3c(NC=O)cc(-c4ccccc4F)cn23)c1` as the compound, how does the max response read?
**A.** -4.66% (inactive)

**Q.** How did the Potency turn out when `Cc1ccc(C)c(NC(=O)Cn2cc(S(=O)(=O)Cc3cccc(Cl)c3)c3ccccc32)c1` was run?
**A.** 8.2 µM (active)

**Q.** For `Cc1ccc(C(=O)Nc2sc(Cc3ccc4c(c3)OCO4)c(C)c2C(N)=O)cc1`, which Potency is on record?
**A.** 6.51 µM (active)

**Q.** With `COCCCNc1nc2ccccc2nc1NS(=O)(=O)c1ccccc1` as the compound, how does the max response read?
**A.** -2.62% (inactive)

**Q.** For `CC(C)NC(=S)N/N=C1\CCCCc2ccccc21`, which max response is on record?
**A.** 2.14% (inactive)

**Q.** Which Potency does the source give for `COCCN1C(=O)/C(=C/c2ccc(N3CCCC3)cc2C)SC1=S` here?
**A.** 2.59 µM (active)

**Q.** `CNC(=S)N/N=C/c1ccc(N2CCOCC2)s1` was tested. Which max response did it give?
**A.** -10.3% (inactive)

**Q.** For `CN(C)c1ccc(/C=C/c2nc3ccccc3c(=O)n2CCO)cc1`, which Potency is on record?
**A.** 20.6 µM (active)

**Q.** For `CCc1ccc(C(=O)NC(=S)Nc2ccc(N3CCOCC3)cc2)cc1`, which max response is on record?
**A.** -0.0784% (inactive)

**Q.** For `COC(=O)Cn1c(C)c(/C=C/c2cc[n+](C)cc2)c2ccccc21`, which Potency is on record?
**A.** 18.4 µM (active)

**Q.** `Cc1ccc(Nc2nc(-c3cccnc3)nc3ccccc23)cc1` was tested. Which max response did it give?
**A.** -12.4% (inactive)

**Q.** `CC[n+]1c(/C=C/Nc2ccccc2)oc2ccccc21` was tested. Which Potency did it give?
**A.** 7.31 µM (active)

**Q.** Which Potency does the source give for `COc1cccc(/C(O)=C/c2nc3ccc(C(=O)NCCc4ccc(Cl)cc4)cc3[nH]c2=O)c1` here?
**A.** 8.2 µM (active)

**Q.** `Cc1ccc(/C=N/NC(=O)CCCOc2ccc(Cl)cc2Cl)cc1` was tested. Which max response did it give?
**A.** -27.3% (inactive)

**Q.** For `O=c1[nH]c2ccccc2n2c(=S)[nH]nc12`, which max response is on record?
**A.** -3.48% (inactive)

**Q.** How did the Potency turn out when `O=c1[nH]cnc2n[nH]nc12` was run?
**A.** 2.31 µM (active)

**Q.** `O=C(O)c1cccc(-c2ccc(/C=N/Nc3ccc([N+](=O)[O-])cc3)o2)c1` was tested. Which Potency did it give?
**A.** 18.4 µM (active)

**Q.** With `ClCc1nc2ccccc2n1Cc1ccccc1` as the compound, how does the Potency read?
**A.** 18.4 µM (active)

**Q.** Which max response does the source give for `CCOc1cc(Br)cc(/C=C2\SC(=Nc3ccccc3)NC2=O)c1O` here?
**A.** -27.7% (inactive)

**Q.** With `N#C/C(=C\c1ccc(-c2ccc(C(=O)O)cc2)o1)c1nc2ccccc2[nH]1` as the compound, how does the max response read?
**A.** 0.542% (inactive)

**Q.** Which max response does the source give for `S=c1[nH]cnc2sc(-c3ccccc3)cc12` here?
**A.** -2.16% (inactive)

**Q.** With `CCN(CC)C(=O)Cn1c(C)c(/C=C/c2cc[n+](C)cc2)c2ccccc21` as the compound, how does the Potency read?
**A.** 11.2 µM (active)

**Q.** How did the Potency turn out when `N#C/C(=C\c1ccc(N2CCCCC2)o1)C(N)=O` was run?
**A.** 15.8 µM (active)

**Q.** How did the max response turn out when `COc1ccc(N/C=C/c2nc(SC)nnc2C)cc1` was run?
**A.** -11.1% (inactive)

**Q.** For `CCN(CC)c1ccc2cc(-c3nc(-c4cccs4)no3)c(=O)oc2c1`, which Potency is on record?
**A.** 2.06 µM (active)
